Data as given in PubChem BioAssay.

Assay: CREB reporter modulators under forskolin, primary screen, cell-based, PC12, CRE-LacZ reporter, forskolin-stimulated (AID 1146);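 further: PC12 cells with 6xCRE LacZ reporter stimulated by forskolin 10 µM; beta-galactosidase reporter signal reflecting CREB driven transcription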
Conditions: luminescence, 4.5 h, higher = more signal, called active from +8 up or from −8 down

z-score, inactive:
C=CCC(OC(C)=O)[C@@H]1[C@@H](N(Cc2cc3ccccc3o2)C(=O)c2ccc(-c3ccccc3)cc2)c2cc(OCCCO)ccc2N1C(=O)Cc1ccc(OC)cc1 (stereo not given in full) 0.289
COCC(=C=CC[C@@H](O)c1ccc(OCCO)cc1)CCO -0.482
CC(C)(C)OC(=O)CC[C@]12N=C(c3ccc(OCCCO)cc3)O[C@H]1c1ccccc1N(Cc1ccccc1)C2=O -0.746
O=C1OCCC/C=C\[C@H]2OC34C=CCN(c5ccc6ccccc6c5)C(=O)[C@H]3N(CCCO)C(=O)[C@@H]4C12 (stereo not given in full) -0.942
C=C/C=C/[C@@H]1C(=C)CN([C@@H](Cc2ccccc2)C(=O)OC)[C@H]1[C@@H](O)Cc1ccccc1 2.05
O=C1NC(=O)C2C1C=CC(C(O)c1ccccn1)N2Nc1ccc(Cl)cc1Cl (stereo not given) -0.0259
CC(C)C[C@@H]1NC(=O)CNC(=O)[C@@]23C(=O)N[C@@H](Cc4ccccc4)C2[C@H](C)[C@@]2(C)O[C@H]2C3/C=C/C/C=C\CNC1=O (stereo not given in full) 0.297
CCOC(=O)C1=C[C@@H](c2ccccc2)N(S(=O)(=O)c2ccc(C)cc2)[C@H]1c1ccccc1 0.294
[N-]=[N+]=NCc1ccccc1C[C@]1(C(=O)N2CCOCC2)COC(c2ccc(OCCCO)cc2)=N1 -0.931
COCCOC(=O)N1C(=O)[C@@]2(c3cc(C#Cc4ccc(OC)cc4)ccc31)[C@H](C(=O)NC[C@H](O)c1ccccc1)[C@H]1C(=O)O[C@H](c3ccccc3)[C@H](c3ccccc3)N1[C@@H]2c1ccc(OCCO)cc1 -0.544
COCCOC(=O)N1C(=O)[C@@]2(c3cc(C#CCC(C(=O)OC)C(=O)OC)ccc31)[C@H](c1ccc(OCCO)cc1)N1[C@H](c3ccccc3)[C@H](c3ccccc3)OC(=O)[C@H]1[C@@H]2C(=O)Nc1nc2ccccc2s1 0.282
COCCOC(=O)N1C(=O)[C@@]2(c3cc(C#CCNC(N)=O)ccc31)[C@H](c1ccc(O)cc1)N1[C@H](c3ccccc3)[C@H](c3ccccc3)OC(=O)[C@H]1[C@@H]2C(=O)N1CCN(c2ncccn2)CC1 -0.249
COc1cc(C(O)C2C=CC3C(=O)N(Cc4ccccc4)C(=O)C3N2n2cnnc2)cc(OC)c1OC (stereo not given) -0.634
CCCCC=C[C@@H](NC(=O)c1ccccc1)c1ccccc1 1.39
COc1ccc([Si](C)(C)[C@@H]2[C@@H](CC(=O)N3Cc4ccccc4C[C@H]3CO)O[C@]3(C(=O)N(c4ccccc4)c4ccccc43)[C@H]2C)cc1 0.931
CCOC(=O)C1=CCC(c2ccccc2)N(S(=O)(=O)c2ccc([N+](=O)[O-])cc2)C1 (stereo not given) -0.536
[N-]=[N+]=NCc1ccccc1[C@@H]1OC(c2ccc(OCCCO)cc2)=N[C@]1(Cc1ccccc1N=[N+]=[N-])C(=O)N1CCCCC1 -0.189
C=CCN1C(=O)[C@]2(O[C@H](CCO)[C@@H]([Si](C)(C)c3ccc(OC)cc3)[C@@H]2C)c2cc(N3C(=O)COc4ccccc43)ccc21 -3.5
COCCCNC(=O)[C@@]1(c2ccc([N+](=O)[O-])cc2)CC(=O)N(CC23CC4CC(CC(C4)C2)C3)[C@@H]1c1ccc(CO)cc1I 0.372
CC(C)OC(=O)CC(=O)CC(O)c1ccc([N+](=O)[O-])cc1 (stereo not given) 1.59
CCOC(=O)C1=CCC(c2ccco2)N(S(=O)(=O)c2ccc(C)cc2)C1 (stereo not given) 0.887
[N-]=[N+]=Nc1ccccc1[C@@H]1OC(c2ccc(OCCCO)cc2)=N[C@]1(Cc1ccccc1)C(=O)NCc1ccccc1 -0.757
[N-]=[N+]=NCc1ccccc1C[C@@]1(C(=O)N2CCCCC2)N=C(c2ccc(OCCCO)cc2)O[C@@H]1c1ccccc1CN=[N+]=[N-] 0.872
O=C1C2C=CC(C(O)c3ccc(I)cc3)N(Nc3ccccc3)C2C(=O)N1c1ccccc1 (stereo not given) 0.32
CC(C)C(=C=CC[C@@H](O)c1cccc(OCCO)c1)C[C@@H](O)c1ccccn1 -0.039
COC(=O)[C@@]1(Cc2ccccc2CN=[N+]=[N-])N=C(c2ccc(OCCCO)cc2)O[C@H]1c1ccccc1 -0.923
CCOC(=O)C[C@H]1[C@H](OC(=O)c2cc3ccccc3oc2=O)[C@@H](NC(=O)c2ccc3ccccc3c2)c2cc(OCCCO)ccc2N1C(=O)Cc1ccc(OC)cc1 -0.931
COC(=O)[C@@]1(Cc2ccc(OC)cc2)[C@H]2c3cc(C(=O)N4CCCC4)n(Cc4cc(C)n(C)n4)c3C[C@H]2CN1C(=O)c1ccccc1 0.543
C=C(CCCC)C(=O)CC[C@H](OC(C)=O)c1ccc(OCCO)cc1 -0.361
COc1ccc(C(=O)Nc2cccc(CN3C(=O)[C@]4(O[C@H](CCn5cc([C@H](O)c6ccccc6)nn5)[C@@H]([Si](C)(C)c5ccc(OC)cc5)[C@@H]4C)c4ccccc43)c2)cc1 -0.413
COCCOC(=O)N1C(=O)[C@@]2(c3cc(C#CC4=CCCCC4)ccc31)[C@H](C(=O)N1CCCCCCC1)[C@H]1C(=O)O[C@H](c3ccccc3)[C@H](c3ccccc3)N1[C@@H]2c1ccc(OCCO)cc1 0.463
C=C(CCCC)/C(=C/C[C@H](OC(C)=O)c1ccc(OCCO)cc1)c1cc(C(=O)OC)ccc1OC -0.499
COc1ccc([Si](C)(C)[C@H]2[C@H](CC(=O)N3CCC[C@H]3CO)O[C@@]3(C(=O)N(Cc4ccc(N5CCC5=O)cc4)c4ccccc43)[C@@H]2C)cc1 -0.404
[N-]=[N+]=NCc1ccccc1[C@@H]1OC(c2ccc(OCCCO)cc2)=N[C@]1(Cc1ccccc1N=[N+]=[N-])C(=O)NCCN1CCOCC1 -1.78
O=C1C[C@@](C(=O)NCC(F)(F)F)(c2ccc([N+](=O)[O-])cc2)[C@@H](c2ccc(CO)cc2)N1CC12CC3CC(CC(C3)C1)C2 -1.01
